Screens as filed in PubChem BioAssay.
FBPA Giardia inh: blocks Giardia fructose-bisphosphate aldolase activity | Potency, µM (top dose mostly 59.6 µM), for inactives: at the top dose activity, negative = inhibition, hits mostly inhibitors | actives 0.71% (n = 290,000) | A8B2U2 | purified Giardia FBPA; active = well fitted inhibition curve with a large enough effect; inconclusive = small, poorly fitted or top-dose-only effect, or effect the other way; also: nearly all actives have a fitted effect of over 55% in size
Target sequence (A8B2U2 whole entry, looked up): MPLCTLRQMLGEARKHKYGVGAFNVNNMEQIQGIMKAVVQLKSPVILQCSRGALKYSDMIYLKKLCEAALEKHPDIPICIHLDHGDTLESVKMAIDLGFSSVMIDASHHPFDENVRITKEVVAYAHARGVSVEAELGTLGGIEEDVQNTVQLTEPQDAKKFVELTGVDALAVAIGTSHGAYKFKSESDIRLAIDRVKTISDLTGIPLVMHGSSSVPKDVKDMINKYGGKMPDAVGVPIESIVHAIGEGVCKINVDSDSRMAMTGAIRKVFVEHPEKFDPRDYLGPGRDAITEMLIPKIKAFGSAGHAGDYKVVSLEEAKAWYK
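40 nM FBPA preincubated 10 min at RT with compound (up to 57.5 uM final), then substrate plus GAPDH/TPI/NAD/arsenate coupling and diaphorase/resazurin added. Fluorescence read after 20 min at RT, 525/598 nm.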
FMDV inh: blocks foot and mouth disease virus; Potency, µM (highest dose often 57.9 µM), inactives show at the top dose activity change, negative = inhibition, usual class: inhibitors; actives 1.2% (n = 410,000); AID 1159524; FMDV antiviral cell-based qHTS; calls by dose curve; tested in HEK293T cells; also: read-out not given here; nearly all actives have a fitted effect of over 45% in size
Vaccinia Venus: vaccinia inhibition (Venus reporter); Vaccinia virus Venus reporter expression, fluorescence; Potency, µM (series often up to 36.5 µM), without a hit: at the highest dose activity change, negative = inhibition, usual class: inhibitors; actives 0.46% (n = 330,000); calls by dose curve; tested in A549 cells; also: nearly all actives have a fitted effect of over 30% in size
VACV mCherry inh: inhibitors of vaccinia virus infection (mCherry reporter signal) | Potency, µM (highest dose often 36.5 µM), inactives show at the highest dose activity change, negative = inhibition, actives largely listed as inhibitors | AID 720579 | Vaccinia virus mCherry reporter infection, fluorescence | actives 0.63% (n = 310,000); calls by dose curve; tested in A549 cells; also: nearly all actives have a fitted effect of over 35% in size
An asterisk follows results filed as active; i = inactive; ? = inconclusive; . = no result shown; [ ] = remark or other dose. Only some compounds are listed: those with a hit (about 2.2% of all), similar ones and a draw of the others. % is scaled to controls: 0 for no effect and ±100 for the full control effect; potency is read from the fitted curve at half-maximal effect.

SMILES	FBPA Giardia inh	FMDV inh	Vaccinia Venus	VACV mCherry inh
COc1ccc([C@H]2c3cc(OC)c(OC)cc3C[C@@H](C)[C@@H]2C)cc1OC	1%	-14%	.	.
Cc1[nH]c2ccccc2c1C(C#N)(C#N)C1C(=O)c2ccccc2C1=O	10µM*	-18%	13%[7.34 µM]	-27%[7.34 µM]
COc1ccc(-c2nnc(SCc3cc(=O)c4cc(C)cc(C)c4[nH]3)n2C)cc1	.	16µM*	?	?
Cn1nc(-c2ccc(OCC(N)=O)cc2)c2ccccc2c1=O	1%	12%	.	.
CC(C)Cn1c(N)c(C(=O)CSc2ccc3c(c2)OCCO3)c(=O)n(C)c1=O	0%	11µM*	.	.
Cc1ccccc1/C=C/C(=O)c1ccc([N+](=O)[O-])o1	.	22µM*	?	?
Cc1nc([N+](=O)[O-])cn1CC(O)c1ccc2c(c1)OCO2 (stereo not drawn)	.	.	-10%	-13%
COc1cc(C(=O)Nc2nc3ccccc3[nH]2)ccc1OC(F)F	?	-1%	-24%	-7%
O=C(N/N=C/c1cc(Cl)cc([N+](=O)[O-])c1O)NC12CC3CC(CC(C3)C1)C2	-7%	22µM*	-19%	-7%
CCOC(=O)N1CCN(S(=O)(=O)c2ccc(C(=O)NNc3nc4cc(C)cc(C)c4s3)cc2)CC1	?	?	?	13µM*
Cc1cc(NCCCCCCCNc2cc(C)nc3cc([N+](=O)[O-])ccc23)c2ccc([N+](=O)[O-])cc2n1	.	0%	10µM*	?
CCCN1C/C(=C/c2cccc([N+](=O)[O-])c2)C(=O)/C(=C/c2cccc([N+](=O)[O-])c2)C1	2%	2.5µM*	-14%	-4%
CCn1c(=S)sc2c(=O)n(-c3ccccc3)c(SC)nc21	-6%	18µM*	.	.
COc1ccc(NC2=Nc3ccccc3N3C2=Nc2c(c(C)nn2-c2ccc(C)cc2)C3c2cccnc2)cc1 (stereo not drawn)	-3%	-13%	-2%	-9%
COc1ccc(Nc2nc(N)c(C(=O)c3ccc(F)cc3)s2)cc1	7%	13%	?	?
CC(=O)N1CCN(CCS(=O)(=O)c2ccc(Br)cc2)CC1	.	-21%	?	18µM*
Cc1cc(Cl)ccc1OCC(=O)N1CCOc2ccc(CN3C[C@@H](C)O[C@@H](C)C3)cc2C1	.	-20%	-1%	-13%
O=C(CC1C[C@H](C(=O)N2CCCCC2)[C@@]2(CCc3ccccc3)c3[nH]c4ccccc4c3CCN2C1=O)NCCc1ccccn1 (stereo partly drawn)	.	-8%	?	10µM*
COc1cc2nc(N(C)C)nc(NC3CCN(C)CC3)c2cc1OC	.	.	?	-27%
O=C(Nc1ccc(N2CCN(C(=O)c3ccco3)CC2)c(Cl)c1)c1cc2ccccc2o1	?	8.9µM*	16µM*	11µM*
COC(=O)[C@@]1(Cc2ccc(OC)cc2)[C@@H]2C(=CC(=O)[C@H]2CC(=O)C(=O)N2CCCC2)CN1C(=O)c1ccccc1	-12%	16µM*	-20%	?
CNC(=S)N/N=C/c1ccc2c(c1)OCCO2	-11%	47%	.	.
Cc1ccc(-c2cn3c(n2)sc2cc(C(=O)NCCCN4CCCCCC4)ccc23)cc1	.	13%	?	?
Cn1cc(S(=O)(=O)N2CCc3ccccc32)cc1C(=O)Nc1ccc(Cl)cc1	-3%	28µM*	?	-21%
COc1ccc(OC)c(/C=C/c2ccc3ccccc3[n+]2C)c1	.	.	11%	26%
SMILES	FBPA Giardia inh	FMDV inh	Vaccinia Venus	VACV mCherry inh
COc1c2ccccc2nc2ccccc12	-4%	-29%	4%	8%
N#Cc1cc(N2CCCCC2)c([N+](=O)[O-])cc1C#N	0%	0%	.	.
CCN(CC)CCN1C(=O)c2ccccc2NC1c1ccc(OC)c(COc2ccc(NC(C)=O)cc2)c1 (stereo not drawn)	.	.	-6%	30%
COCc1ccc(CN2CCOc3c(cc(-c4cc(C)c5cccc(OC)c5n4)cc3OC)C2)o1	.	-11%	4%	-19%
Cc1cc(C)c2sc(N(CCCN(C)C)C(=O)c3ccc(S(=O)(=O)N(C)C4CCCCC4)cc3)nc2c1	.	?	13µM*	14µM*
O=C(c1cnn2cccnc12)N1CCOc2ccc(C(O)C(c3ccccc3)c3ccccc3)cc2C1 (stereo not drawn)	.	-6%	?	?
Nc1ccc2nc(CCCCCCc3nc4ccc(N)cc4[nH]3)[nH]c2c1	-28%	-21%	-20%	-10%
O=C(NCc1ccccc1)c1nc(S(=O)(=O)Cc2ccccc2)ncc1Cl	.	32µM*	-20%	-21%
Cc1ccc(Nc2c3c(nc4ccccc24)CCC3)cc1F	.	?	?	10µM*
COc1cccc(NC(=O)c2oc3ccccc3c2NC(=O)c2ccc(F)c(F)c2)c1	.	?	-3%	-9%
COc1ccc(CN2CCN(C(C)=O)CC2)cc1OC1CCN(C(=O)c2ccc3[nH]c(C)c(C)c3c2)CC1	.	-17%	2%	-10%
CC(C)C[C@H](NC(=O)[C@H](CC(C)C)NC(=O)[C@H](Cc1ccc(O)cc1)NC(=O)CNC(=O)[C@H](C)NC(=O)[C@H](CO)NC(=O)[C@H](CC(N)=O)NC(=O)[C@H](CC(C)C)NC(=O)[C@@H](NC(=O)[C@H](Cc1c[nH]c2ccccc12)NC(=O)CN)[C@@H](C)O)C(=O)NCC(=O)N1CCC[C@H]1C(=O)N1CCC[C@H]1C(=O)N1CCC[C@H]1C(=O)NCC(=O)N[C@@H](Cc1ccccc1)C(=O)N[C@@H](CO)C(=O)N1CCC[C@H]1C(=O)N[C@@H](Cc1ccccc1)C(=O)N[C@@H](CCCNC(=N)N)C(N)=O	-2%	.	.	.
CC12Cc3cnoc3C=C1CCC1C2CCC2(C)C1CCC2(C)O (stereo not drawn)	.	35µM*	-27%	?
CN(Cc1cnc2nc(N)nc(N)c2n1)c1ccc(C(=O)NC(CCC(=O)O)C(=O)O)c2ccccc12 (stereo not drawn)	.	-18%	?	3.2µM*
Cc1ccccc1N=C1Nc2ccc(Cl)cc2N[C@]12C[C@H]1CCCC(=O)N3CC[C@@H](C2)[C@@H]13	.	.	-5%	i
CCOc1cc(N2CCOCC2)c(OCC)cc1NC(C)C(=O)N1CCN(CC)CC1 (stereo not drawn)	5µM*	-6%	-10%	5%
CCOc1ccccc1CN1CCC(O)CC1	-17%	13%	-6%	-13%
C=C(C)C(=O)OCC(O)COc1ccc(C(C)(C)c2ccc(OCC(O)COC(=O)C(=C)C)cc2)cc1 (stereo not drawn)	.	40µM*	?	?
COc1cccc(CCc2nnc(CCC(=O)NCCc3cccc(C)n3)o2)c1	3%	23%	-4%	-6%
C=C1C2=CC(=O)OC(c3ccoc3)[C@]2(C)CCC1[C@]1(C)C=CC(=O)C(C)(C)C1CC(=O)OC (stereo partly drawn)	-12%	-19%	-11%	-18%
CC#CCOC(=O)c1c(C)nc2sc3c(c2c1N)CC[C@@H](O)C3	6%	-10%	3.5µM*	?
COc1cc(-c2c(OC)cccc2OC)cc2c1OCCN(Cc1cn[nH]c1-c1ccc(Cl)cc1)C2	.	-1%	0%	-4%
CC(C)(C)OC(=O)N1CCC(c2c(C(=O)NCCN3CCC(Cc4ccccc4)CC3)cnn2-c2cccc(Cl)c2)CC1	.	?	11µM*	11µM*
CCOC(=O)CCCNC(=O)N1CCc2nc(COc3ccccc3)c3c(c2C1)CO[C@@H](C)C3	2%[12.9 µM]	.	.	.
CC(C)(C)n1nnnc1C(c1cccs1)N(Cc1ccc(Cl)cc1)CC1CCCO1 (stereo not drawn)	-21%	?	?	11µM*
SMILES	FBPA Giardia inh	FMDV inh	Vaccinia Venus	VACV mCherry inh
COc1cccc(/C=N/NC(=S)Nc2cccc(S(=O)(=O)N(C)C)c2)c1	1%	?	.	.
C=CCn1c(O)c(C(C)=NCc2cccnc2)c(=O)[nH]c1=O	0%	23%	.	.
Cc1cccc(Cn2c(=O)n(CC3CCC(C(=O)N4CCOCC4)CC3)c(=O)c3sccc32)c1 (stereo not drawn)	.	?	-13%	-17%
O=C(CSc1ccc(Cl)cc1)Nc1ccccc1N1CCN(C(=O)c2ccccc2)CC1	0%	13µM*	?	.
Nc1ccc(N2CCCCC2)c2nonc12	2µM*	23%	0%	i
CCC1(C2CCN(Cc3cccc4ccccc34)CC2)NC(=O)N(Cc2ccc3c(c2)OCO3)C1=O (stereo not drawn)	.	-2%	-28%	-13%
O=S(Cc1ccc(Br)cc1)Cc1nnc(SCc2c(F)cccc2Cl)n1-c1ccccc1 (stereo not drawn)	-5%	35µM*	-29%	-12%
Cn1c2c(c(=O)n(C)c1=O)C(C(F)(F)F)(C(F)(F)F)N=C(c1ccc(Cl)cc1)N2	4%	2.2µM*	?	?
